This is one part of a sample in which hits are shown more often than they occur.
CHX counter: counter-screen for Shiga toxin inhibitors: cycloheximide protein synthesis inhibition; cell reporter, cycloheximide protein synthesis inhibition counterscreen; max response, %; 12% of 300,000 active; in the data active = max response mostly above about 13%, no sharp cut-off; inactive = mostly below about 14%; note: read at 38.3 µM for the half of the compounds with a filed dose; 0% is about no effect
LmPK inhibitor: inhibitors of Leishmania mexicana pyruvate kinase. 0.37% of 290,000 active. Potency, µM (highest dose often 57.5 µM), for the others: at the highest dose activity change, negative = inhibition, most hits filed as inhibitors. Q27686. purified LmPK, Kinase-Glo ATP luminescence, 1 h. AID 1721; note: potency is the fitted concentration of half-maximal effect; % is set by controls: 0 for no effect and ±100 for the full control effect
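Pyruvate kinase activity monitored as ATP production (luciferase luminescence). Conditions: 0.1 nM enzyme, 0.5 mM PEP, 0.1 mM ADP, 1 h, RT; normalized against uninhibited and no-enzyme wells.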
Shiga toxin inh: inhibitors of Shiga toxin in Vero cells | Vero cells, Shiga toxin protein synthesis inhibition reporter | inhibition, % at 38.7 µM | 9.2% of 290,000 active; in the data active = inhibition mostly above about 28%, no sharp cut-off; inactive = mostly below about 43%; note: 0% is about no effect
FBPA Giardia inh: Giardia lamblia aldolase inhibition | A8B2U2 | Potency, µM (top dose mostly 59.6 µM), without a hit: at the highest dose activity, negative = inhibition, usual class: inhibitors | 0.71% of 290,000 active | purified Giardia FBPA; note: potency is the fitted concentration of half-maximal effect; % is set by controls: 0 for no effect and ±100 for the full control effect; nearly all actives have a fitted effect of over 55% in size
Target sequence (A8B2U2 whole entry, looked up): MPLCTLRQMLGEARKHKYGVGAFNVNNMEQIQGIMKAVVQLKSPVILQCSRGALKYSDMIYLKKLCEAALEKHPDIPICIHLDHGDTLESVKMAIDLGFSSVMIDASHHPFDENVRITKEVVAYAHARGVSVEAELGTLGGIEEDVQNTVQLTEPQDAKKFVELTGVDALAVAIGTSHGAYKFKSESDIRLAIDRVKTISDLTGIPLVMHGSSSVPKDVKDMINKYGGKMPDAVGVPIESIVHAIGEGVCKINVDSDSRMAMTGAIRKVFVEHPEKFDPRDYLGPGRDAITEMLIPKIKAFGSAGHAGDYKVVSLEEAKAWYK
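40 nM FBPA preincubated 10 min at RT with compound (up to 57.5 uM final), then substrate plus GAPDH/TPI/NAD/arsenate coupling and diaphorase/resazurin added. Fluorescence read after 20 min at RT, 525/598 nm.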
RE007 growth inh: less growth of the S. pombe RE007 Vpr strain | S. pombe RE007 Vpr strain, BacTiter-Glo ATP luminescence, 24 h | Potency, µM (highest dose often 92.2 µM), for inactives: at the highest dose activity change, negative = less growth, most hits filed as inhibitors | 0.21% of 360,000 active; active = well fitted falling curve with a large enough effect; inconclusive = small, poorly fitted or top-dose-only effect; inactive = no such curve, though single readings can be large or run the other way; note: potency is the fitted concentration of half-maximal effect; % is set by controls: 0 for no effect and ±100 for the full control effect; nearly all actives have a fitted effect of over 50% in size
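Fission yeast RE007 carrying one integrated HIV-1 vpr copy, seeded at OD 0.01 in PMG+AL medium with 23 nL pinned compound. Grown 24 h at 30 degrees; viability read by BacTiter-Glo luminescence after 5 min.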
TbPYK inhibitor: T. brucei pyruvate kinase inhibition. Q57TT1. TbPYK enzyme, Kinase-Glo Plus ATP luminescence, 45 min. Potency, µM (series often up to 76.8 µM), without a hit: top-dose activity, negative = inhibition, most hits filed as inhibitors. 0.12% of 410,000 active. AID 624173; note: potency is the fitted concentration of half-maximal effect; % is set by controls: 0 for no effect and ±100 for the full control effect; nearly all actives have a fitted effect of over 50% in size
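In this concentration-response screen, enzyme-free wells defined baseline while DMSO plates tracked drift. Each reaction combined TbPYK, substrate, compound and 130 uM ADP for 45 min at room temperature. Kinase-Glo Plus luminescence gave the signal.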
Active calls of the source: *; ? = inconclusive; · = not tested or not shown; [ ] = remark or other dose. Unless noted, calls come from the whole dose curve; as a rule, active = well fitted curve in the direction sought with a large enough effect; inconclusive = small, poorly fitted or top-dose-only effect, or another doubt; inactive = no such curve, though single readings can be large; an effect the other way counts as inactive or inconclusive.

SMILES | CHX counter | LmPK inhibitor | Shiga toxin inh | FBPA Giardia inh | RE007 growth inh | TbPYK inhibitor
O=C(COC(=O)/C=C/c1cccc(Cl)c1Cl)Nc1ccc2[nH]c(=O)[nH]c2c1 | · | · | · | · | -0.1% | -5.1%
CCOC(=O)C1=CCN(S(=O)(=O)c2ccccc2Cl)C1c1cccc(Br)c1 (centres undefined) | · | · | · | · | 11.5% | -10.8%
O=C(C1CC1)N1CCN(c2nc3ccccc3s2)CC1 | 32.7* | -6.8% | 131.6* | 2.6% | -5.1% | 2.3%
COc1ccc(C(=O)NC(C)C2CC3CCC2C3)cc1 (centres undefined) | 10.9* | 0.9% | 14.6 | 1.7% | 14.0% | -4.2%
Oc1c(Cl)cccc1Cc1cc(Cl)cc(Cl)c1O | · | · | · | · | 35.5µM* | -8.4%
COc1ccc(CNc2nc3nc(C)c(Cl)c(C)n3n2)cc1 | 35.4* | 2.7% | 55.9* | 0.2% | 1.7% | 8.0%
O=C(N/N=C/C1C(c2ccccc2)C1(Cl)Cl)c1cccc(Cl)c1 (centres undefined) | 39.6* | 5.4% | 49.4* | -8.2% | -1.9% | 1.6%
COc1ccc(N2CCN(c3nc4ccc(C)cc4n4nnnc34)CC2)cc1 | · | · | · | · | · | 0.7%
COc1cccc(NC(=O)NCCCCc2ccccc2)c1 | 30.7* | -1.9% | 23.8 | -0.7% | -11.1% | 4.9%
COc1ccc(C=NNc2nc3ccccc3s2)cc1 | · | · | · | · | 0.9% | -4.6%
CN(C)S(=O)(=O)Nc1ccc(Cc2ccncc2)cc1 | · | · | · | · | -9.0% | -1.8%
CC1(C)Cc2nc3sc4c(SCC(=O)NCc5ccco5)ncnc4c3cc2CO1 | 51.1* | -1.7% | 99.3* | -0.9% | -12.8% | -6.6%
COc1cc(NC(=O)c2cccs2)c(C(=O)OCC(=O)c2cc(C)n(-c3ccccc3)c2C)cc1OC | 42.7* | -6.0% | 66.5* | -3.4% | -2.2% | 2.1%
Cc1cccc(N2CCN(C(=O)c3cn(CC(C)C)c(=O)c4c3c3ccccc3n4C)CC2)c1C | · | · | · | · | · | 1.3%
O=C(NCc1ccccn1)c1cc(-c2ccc(-c3ccccc3)cc2)nc2ccccc12 | 19.9* | 4.4% | 128.3* | -0.5% | 7.8% | -19.0%
COC(=O)c1ccccc1SC1CC(=O)N(c2ccccc2)C1=O (centres undefined) | 28.5* | -1.6% | 57.1* | 1.5% | -8.4% | -0.3%
Cc1cc(CNC(=O)COc2ccc(F)cc2F)c2ccccc2n1 | 21.9 | 3.8% | 33.2 | 0.8% | -9.5% | 1.7%
CC(CC(=O)NCc1ccc(Cl)cc1Cl)CC1=NS(=O)(=O)c2ccccc2N1 (centres undefined) | · | · | · | · | · | 7.0%
COc1cc(CN2C[C@@H](CO)O[C@@H](n3cnc4c(NC5CCCC5)ncnc43)C2)cc(OC)c1OC | · | · | · | · | -8.5% | 0.6%
Nc1nc(-c2ccccn2)nc(N)c1Cc1ccc(Cl)cc1Cl | 37.0* | 11.2% | 56.0* | -3.9% | ? | 3.0%
Cc1ccc(OCC(=O)Nc2ccccc2F)cc1C | 36.2* | -8.2% | 81.3* | 2.0% | 28.3% | -15.3%
CCc1cccc(NC(=O)Cn2c(C(=O)OC)cc3sc(Cl)cc32)c1 | · | · | · | · | · | 1.9%
Cc1cccc(OCc2nnc(SCC(=O)N(C)C3CCCCC3)o2)c1 | · | · | · | · | 7.6% | -2.1%
COc1ccc(C(=O)Nc2ccc(C(=O)OCC(=O)c3ccccc3)cc2)cc1 | 18.8* | -1.9% | 39.5 | 9.6% | 11.1% | -3.3%
COc1ccc2oc(C)c(C(=O)c3ccccc3)c2c1 | · | · | · | · | -2.0% | -0.9%
SMILES | CHX counter | LmPK inhibitor | Shiga toxin inh | FBPA Giardia inh | RE007 growth inh | TbPYK inhibitor
COc1c(C)cc(C(=O)C2CCCN(C(=O)c3cccc(-n4cccn4)c3)C2)cc1C (centres undefined) | 12.6* | 0.8% | 18.5 | -4.8% | -3.7% | 2.0%
O=C(Nc1ccc2oc(-c3ccccc3F)nc2c1)c1cncc(Br)c1 | 25.3* | 1.5% | 41.7* | -1.3% | 9.5% | -0.4%
COc1ccc(C(=O)Nc2cccc(C(=O)N3CCCC3)c2)cc1 | 10.6* | 0.5% | 9.2 | -4.3% | 0.9% | 4.8%
CC(C)N(C(=O)[C@H]1C[C@H](CC(=O)NCCC2=CCCCC2)C(=O)N2CCc3c([nH]c4ccc(Cl)cc34)[C@]12C)C(C)C | · | · | · | · | -15.7% | -9.3%
Cc1ccc(-c2csc(NC(=O)c3ccc([N+](=O)[O-])o3)n2)cc1 | 11.7 | -4.7% | 19.3 | -8.7% | -14.5% | 1.4%
O=C(Nc1ccc(C(=O)N2CCN(c3ccccc3)CC2)cc1)c1nsc2ccccc12 | · | · | · | · | · | 2.9%
COc1cccc(C(C)(O)c2nc(-c3ccoc3)cs2)c1 (centres undefined) | · | · | · | · | 11.3% | -4.3%

High-throughput results: PubChem BioAssay, National Center for Advancing Translational Sciences (NCATS)
